Compound activity: PubChem, The Scripps Research Institute Molecular Screening Center
PAFAH1B2 inh – inhibitors of human PAFAH1B2 | P68402 | recombinant PAFAH1B2, FP-rhodamine activity probe, fluorescence polarization | inhibition, % at 3.39 µM | 340,000 compounds, 1.2% hits | AID 492953;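 active means inhibition above the mean of all tested compounds plus 3 SD, cut at about 24% in these data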
PP5 inh – inhibitors of human protein phosphatase 5 (PP5); 320,000 compounds, 0.18% hits; inhibition, % at 6.7 µM; P53041; purified PP5c, OMFP substrate fluorescence; AID 1987;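 active means inhibition above the campaign's mean inhibition across all tested compounds plus 3 SD, cut at about 9.5% in these data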
Target sequence (P53041 whole entry, looked up): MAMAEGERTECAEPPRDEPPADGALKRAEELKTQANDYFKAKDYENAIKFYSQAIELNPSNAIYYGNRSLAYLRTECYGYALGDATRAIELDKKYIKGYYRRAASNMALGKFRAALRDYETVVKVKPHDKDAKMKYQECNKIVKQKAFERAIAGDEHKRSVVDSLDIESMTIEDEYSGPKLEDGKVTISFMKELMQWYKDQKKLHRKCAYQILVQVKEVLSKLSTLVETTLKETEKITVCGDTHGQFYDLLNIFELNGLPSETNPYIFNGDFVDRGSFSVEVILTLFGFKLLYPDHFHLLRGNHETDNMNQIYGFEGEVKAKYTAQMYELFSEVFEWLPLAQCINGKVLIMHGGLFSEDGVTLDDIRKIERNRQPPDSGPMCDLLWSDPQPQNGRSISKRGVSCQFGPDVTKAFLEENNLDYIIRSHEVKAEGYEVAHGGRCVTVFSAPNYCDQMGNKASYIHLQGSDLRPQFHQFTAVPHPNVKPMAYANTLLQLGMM
CTSL1 counter – cathepsin L1 inhibition, PFM18AAP counter-screen; 300,000 compounds, 0.49% hits; recombinant F. hepatica cathepsin L1, Z-Leu-Arg-MCA fluorescence; inhibition, % at 5.96 µM;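 active means inhibition above the mean of all tested compounds plus 3 SD, set per screening campaign, cut at about 17% in these data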
pPAFAH inh – inhibitors of human plasma PAF acetylhydrolase (pPAFAH). Q13093. recombinant pPAFAH, FP-rhodamine probe fluorescence polarization. inhibition, % at 3.39 µM. 330,000 compounds, 1.5% hits. AID 463082;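 active means inhibition above the mean inhibition across the screen plus 3 SD, cut at about 25% in these data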;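 further: inhibitors block binding of the rhodamine activity-based probe so polarization drops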
PAFAH1B3 FP inh – blocks human PAF acetylhydrolase 1B catalytic subunit 3; Q15102; recombinant PAFAH1B3, FP-rhodamine probe, fluorescence polarization; inhibition, % at 3.39 µM; 340,000 compounds, 0.28% hits; AID 492972;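 active means inhibition above the screen-wide average of all tested compounds plus 3 SD, cut at about 25% in these data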
PAFAH2 inh – PAFAH2 (human) inhibition; inhibition, % at 3.39 µM; 340,000 compounds, 0.99% hits; recombinant PAFAH2, FP-rhodamine activity probe, fluorescence polarization;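 active means inhibition above the mean over all tested compounds plus 3 SD, cut at about 30% in these data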;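 further: inhibitors block probe labeling of enzyme so polarization drops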
Each line names hits and unclear results; the compound was inactive in the other large screens. The list is not random: actives were taken first. Their share in the collection is about 3%.

CN(C(=O)COc1ncnc2sccc12)C1CCCCC1	none (no result: CTSL1 counter)
COC(=O)[C@@]12CCCCN1[C@H](c1ccc(-c3ccc4c(c3)OCO4)cc1)[C@H]1C(=O)N(C)C(=O)[C@H]12	none (no result: PP5 inh, CTSL1 counter)
O=C(NCCO)Nc1ccc2nsnc2c1	none
Cc1cc(=O)oc2c3c(cc(OCC(=O)NC(Cc4ccc(Cl)cc4)C(=O)O)c12)OC(C)(C)CC3 (configuration not stated)	PAFAH1B2 inh 57.9, pPAFAH inh 27.0, PAFAH2 inh 33.2
Cc1ccc(S(=O)(=O)NCCc2cc3ccc(C)cc3[nH]c2=O)cc1	PAFAH1B2 inh 27
CCCCCc1ccc(CC(=O)N2CCOCC2)cc1	none
O=[N+]([O-])c1ccc(O)c(/C=N/Nc2nc3ccccc3[nH]2)c1	PAFAH1B2 inh 35.3
COc1cc2oc(=O)cc(-c3ccc(-c4ccc(CO)cc4)cc3)c2c(OC)c1OC	none (no result: PP5 inh, CTSL1 counter)
CCOC(=O)c1cc(CC)sc1NC(=O)C1CC(=O)NN1Cc1ccccc1 (configuration not stated)	pPAFAH inh 31.8
CCc1noc(C)c1C(=O)N1CCN(S(=O)(=O)c2c(C)c(C)cc(C)c2C)CC1	none
CC(NC(=O)COC(=O)c1cc(Cl)ccc1O)C1CC2CCC1C2 (configuration not stated)	PAFAH1B2 inh 26.5 (no result: CTSL1 counter)
CC(C)N(Cc1ccccc1)C(=O)CN1C(=O)NC(Cc2ccccc2)(c2ccccc2)C1=O (configuration not stated)	PAFAH1B2 inh 26
N#Cc1c(N(CCO)CCO)nc(N)c2c(N)nc3c(c12)CC(=O)N3Cc1cccs1	pPAFAH inh 26
COc1ccc(C)cc1NC(=O)NNC(=O)C(C)Oc1ccc([N+](=O)[O-])cc1 (configuration not stated)	none
COc1cc(OC)cc(C(=O)OCC(=O)NC(C)CCc2ccccc2)c1 (configuration not stated)	none
CCCC(=O)Nc1nc(C)c(-c2csc(Nc3cc(OC)ccc3OC)n2)s1	pPAFAH inh 28.8
Cc1ccccc1OCCn1cc(C(=O)O)c2ccccc21	PAFAH1B2 inh 24.4
Cc1cccc(NC(=O)COC(=O)Cc2cccs2)c1C	pPAFAH inh 25
CC(C)(C)OC(=O)N1CCC[C@H]1C(=O)Nc1ccc(S(=O)(=O)C(F)F)cc1	none
O=c1cc(-c2ccccc2)nc2cc(-c3ccco3)[nH]n12	pPAFAH inh 27
O=[N+]([O-])c1ccc(O)c(/C=N/NC(=S)Nc2ccc(Cl)cc2Cl)c1	PAFAH1B2 inh 42.0, PAFAH2 inh 45.4
N#CCC(=O)Nc1ccc(C(=O)OCC(=O)N2CCCC2=O)cc1	none
Cc1sc(N(C(=O)CCc2ccccc2)c2ccc(C(=O)O)cc2)nc1-c1ccccc1	PAFAH1B2 inh 34, pPAFAH inh 25
Cc1cc(O)c(C(C)C)cc1N=Cc1ccc([N+](=O)[O-])cc1	none (no result: PP5 inh, CTSL1 counter, pPAFAH inh)
COC(C[C@H]1O[C@H]1C(=O)[C@H](C)OCc1ccccc1)OC	CTSL1 counter 76
COc1ccc(S(=O)(=O)N2CCOCC2)cc1NC(=O)COC(=O)c1[nH]c(C)c(C(C)=O)c1C	none (no result: PP5 inh, CTSL1 counter)
[N-]=[N+]=CC(=O)CNC(=O)[C@@H](Cc1ccccc1)N1C(=O)c2ccccc2C1=O	CTSL1 counter 43.0
O=C(O)c1ccc(-c2ccc(/C=c3/sc4nc5ccccc5n4c3=O)o2)cc1Cl	pPAFAH inh 26.7, PAFAH1B3 FP inh 25.9
C#C[C@]1(O)CCC2C3CCC4=Cc5oncc5CC4(C)C3CCC21C (some centres not stated)	none
O=C(O)c1ccc(NS(=O)(=O)c2ccc(Cl)c(Cl)c2)cc1O	PAFAH1B2 inh 32.6
CCOC(=O)CSc1nc2ccc(N3CCOCC3)cc2c(=O)n1Cc1ccc2c(c1)OCO2	pPAFAH inh 32 (no result: PAFAH1B2 inh, PAFAH1B3 FP inh, PAFAH2 inh)
Cc1ccc(/C=C2/C(=N)N3N=C(CC(=O)N4CCCC4)SC3=NC2=O)cc1	pPAFAH inh 25.0
CC1CC(C)CN(C(=O)/C(=C\c2ccccc2)c2ccccc2)C1 (configuration not stated)	none
COc1ccc(N(CC(=O)NC2CCCCC2C)S(=O)(=O)c2c(C)nn(C)c2C)cc1 (configuration not stated)	none
CSCCC(NS(=O)(=O)c1ccc(Cl)cc1)C(=O)OCC(=O)N(C(C)C)C(C)C (configuration not stated)	none
Cc1c(CCC(=O)O)c(=O)oc2cc(OCc3cccc(F)c3)ccc12	none
COc1ccc(S(=O)(=O)N2CCCCC2)cc1NC(=O)c1cncc(Br)c1	none (no result: CTSL1 counter)
COc1cc(C(=O)OCC(=O)NC2CCCC2)cc(OC)c1OC	none
O=C1c2ccccc2-c2onc3ccc(NCCCn4ccnc4)c1c23	pPAFAH inh 104.7 (no result: PAFAH1B2 inh, PAFAH1B3 FP inh, PAFAH2 inh)
